Screens: PubChem, several laboratories
In the library only some 12% were active in any assay of this set; here they are far more common.
PostGolgi ctrl = growth of the yeast control strain, post-Golgi counter-screen. efflux-deficient yeast background strain, growth absorbance A615, 16 h. inhibition, % at 10 µM. 98,000 tested, 5% active
PLAP activator = human PLAP activation | purified PLAP enzyme, luminescent substrate read-out; hits give high values | activation fold at 20 µM | 96,000 tested, 1.2% active; in the data active means activation fold above about 2
Target sequence (P05187 whole entry, looked up): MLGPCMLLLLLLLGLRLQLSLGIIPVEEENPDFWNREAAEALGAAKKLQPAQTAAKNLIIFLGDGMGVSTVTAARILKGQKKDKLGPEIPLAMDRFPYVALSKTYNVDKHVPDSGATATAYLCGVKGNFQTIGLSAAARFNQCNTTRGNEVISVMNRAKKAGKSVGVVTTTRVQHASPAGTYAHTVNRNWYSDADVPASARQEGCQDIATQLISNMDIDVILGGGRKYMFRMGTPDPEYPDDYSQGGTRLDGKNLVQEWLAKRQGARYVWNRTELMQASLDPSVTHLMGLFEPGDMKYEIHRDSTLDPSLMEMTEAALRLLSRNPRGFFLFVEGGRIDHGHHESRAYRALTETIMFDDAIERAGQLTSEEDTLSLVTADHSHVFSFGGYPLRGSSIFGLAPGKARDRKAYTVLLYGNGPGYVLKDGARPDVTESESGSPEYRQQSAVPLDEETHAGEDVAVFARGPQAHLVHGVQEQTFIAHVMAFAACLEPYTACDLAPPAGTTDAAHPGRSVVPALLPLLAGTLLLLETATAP
hDAT+cocaine = changed human dopamine transporter uptake under cocaine IC80; AID 449768; Q01959; LLC-PK1 hDAT cells, [14C]-dopamine uptake with cocaine IC80; actives deviate in either direction; 110,000 tested, 1.3% active; B-score at 10 µM;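 active means Z score or B-score, a plate-position-corrected score, falls beyond the plate's 99.7% confidence bounds, in either direction; inactive means both scores lie inside the 99.7% bounds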;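 further: scored against the spread of the other compound wells on the same plate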
D1 mod = D1 dopamine receptor (human) allosteric modulation. 58,000 tested, 5.9% active. P21728. B-score at 10 µM. HEK293 D1, CRE-luciferase, dopamine EC30 potentiation; actives deviate in either direction;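 active means luminescence count or its row- and column-corrected plate score outside the 99.7% band of the plate's sample wells, on either side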
PostGolgi yeast = growth inhibition of a yeast mutant, post-Golgi transport screen; inhibition, % at 10 µM; post-Golgi transport phenotypic cell assay; 98,000 tested, 0.9% active;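 further: yeast cells grown in 1536-well plates; yeast grown about 18 h at 30C before absorbance read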
Cav3 T inh = human Cav3.2 channel inhibition, primary screen. O95180. Cav3.2-expressing cells, Fluo-4 calcium fluorescence FDSS; hits give low values. B-score at 10 µM. 100,000 tested, 4% active. AID 449739;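 active means single-dose well whose peak fluorescence ratio is a statistical outlier from its plate by either plate-standardised score or position-corrected B-score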
* marks the source's active call; other numbers are inactive results; · = no result shown. Unless noted, no stated cut-off is given here; in the data, active means inhibition above about 30%; inactive means the rest.

SMILES	PostGolgi ctrl	PLAP activator	hDAT+cocaine	D1 mod	PostGolgi yeast	Cav3 T inh
COc1c(N2CCN(C(=S)NCc3ccccc3)C(C)C2)c(F)cc2c(=O)c(C(=O)O)cn(C3CC3)c12 (stereo not drawn)	24	1	3.3	·	-2	2.8*
O=C(c1cc(C2CC2)nc2ccc(Br)cc12)N1N=C(C(F)F)CC1(O)C(F)F (stereo not drawn)	·	·	0.076	·	·	-7.5*
COc1ccc(S(=O)(=O)N(C)CC(=O)Nc2cccc(C(C)=O)c2)cc1Cl	-4	1.8	0.22	·	4	-1.1
COc1ccc(-c2nc(N)nc(C)c2Oc2ccccc2Br)c(O)c1	79*	1.5	-0.19	0.021	56*	-0.27
CCCCCCCCCCCCCCCC(=O)OC[C@H](COP(=O)([O-])OCC[N+](C)(C)C)OC(=O)CCCCCCCCCCCCCCC	·	·	-0.44	·	·	0.14
Cc1cc(NC(=O)CSc2nnc(-c3ccc(Br)o3)n2Cc2ccccc2)no1	11	0.9	0.99	·	6	-5*
O=C(c1cn(-c2ccccc2)nc1-c1ccccc1)N1CCOCC1	·	1	0.39	0.068	·	0.44
CCOc1ccc(NS(=O)(=O)c2ccc3[nH]cc(C(=O)NC(C)CC)c(=O)c3c2)cc1 (stereo not drawn)	2	·	·	-0.54	8	·
CCN(CC(=O)Nc1ccccc1C(=O)OC)S(=O)(=O)c1ccc(OC)cc1	40*	0.9	0.43	0.11	-6	-0.33
COc1cc(C2C(C(=O)c3ccco3)=C(O)C(=O)N2Cc2cccnc2)cc(OC)c1OC (stereo not drawn)	-2	0.8	-0.28	0.31	-1	0.48
CC1(CC(=O)O)SC(=O)NC1=O (stereo not drawn)	-5	1	-0.63	0.054	-4	·
COc1ccc(OC)c(CNC(=O)CCN2C(=O)COc3ccccc32)c1	12	1.2	1.6*	0.26	-1	0.52
N/C(=N\OC(=O)CCC1CCCCC1)c1cccnc1	33*	0.9	-0.1	·	1	0.88
Cc1nn(C)c(C)c1S(=O)(=O)N1CCC(C(=O)NC2CCCCCC2)CC1	2	1.1	-2.6*	0.19	-3	-0.24
Cc1ccc(CNC(=O)C(=O)NCC2OCCN2C(=O)c2ccc(Cl)cc2)cc1 (stereo not drawn)	·	·	0.93	·	·	-4.4*
Cc1ccccc1C(=O)Nc1nc(=S)ss1	18	1	-0.53	·	6	-5*
O=C(Nc1cccc(C(F)(F)F)c1)/C(=C/c1ccco1)NC(=O)c1cccs1	1	0.9	·	·	1	·
COc1ccccc1CN1[C@@H](CC(C)=O)c2cc(C(F)(F)F)ccc2S1(=O)=O	·	·	0.01	·	·	-0.0045
COc1cc(C2C(C#N)=C(N)Oc3n[nH]c(-c4ccncc4)c32)cc(OC)c1OC (stereo not drawn)	-1	1	0.71	0.76	-3	0.62
Cc1ccc(OCC(=O)N2CCN(C(=O)CCC3CCCC3)CC2)cc1	0	1.2	-0.07	0.0083	0	-2
COc1ccc(CCc2nc(C)ccc2O)cc1	0	1	-0.2	·	-7	0.076
COc1ccc(S(=O)(=O)Cc2ccc(C(=O)N3CCN(Cc4ccccc4)CC3)o2)cc1	2	1.5	0.64	-0.22	1	-0.51
CCn1c(C(=O)N2CCC(C(=O)NCc3ccc4c(c3)OCO4)CC2)cc2sccc21	14	1.4	-0.5	1.1	2	-5.9*
CCc1ccc(C(C)NC(=O)Cn2cnc3c(=O)n(C)c(=O)n(C)c32)cc1 (stereo not drawn)	·	·	0.0052	·	·	0.62
COC(=O)C1=C(CSc2nccn2C)NC(=O)NC1c1cc(C)ccc1C (stereo not drawn)	8	1	0.22	·	-2	1.2
SMILES	PostGolgi ctrl	PLAP activator	hDAT+cocaine	D1 mod	PostGolgi yeast	Cav3 T inh
Nc1[nH]n2c(=O)c3c(nc2c1N=Nc1ccccc1)CCCC3	6	1.2	0.49	·	3	-9.6*
CSC1=C(C#N)C(c2ccccc2C)C(C#N)=C(N)N1 (stereo not drawn)	50*	0.8	-2.7	0.43	2	-0.89
COC(=O)Cc1c(O)ccn(Cc2cccc3ccccc23)c1=O	4	0.9	0.24	·	6	-0.001
CCOC(=O)CSC1=C(C#N)C(c2ccc(Cl)cc2)CC(=O)N1 (stereo not drawn)	8	0.9	-0.42	3.5	-17	-0.38
COc1cccc(-c2csc(N3CCN(C(=O)NC45CC6CC(CC(C6)C4)C5)CC3)n2)c1	·	·	0.93	·	·	-3.3*
Cc1nc(SCC(=O)c2cccc([N+](=O)[O-])c2)n[nH]1	23	1.7	-0.58	·	-2	·
Cc1ccc(S(=O)(=O)Nc2cc(C(=O)Nc3cc(C)cc(C)c3)ccc2Cl)cc1	37*	1.4	-0.43	·	-1	-5.3*
CCN(CC)CC(=O)Nc1c(C)cc(C)cc1C	1	·	·	·	1	·
Cc1sc2c(c1C)c(=O)n(-c1cccc(C(F)(F)F)c1)c(=O)n2CC(=O)NCc1ccco1	2	0.9	-0.54	·	-3	-0.38
CCOc1cc(CNc2ccc3c(c2)CCC3)ccc1OC	18	1.1	-0.49	·	-3	-0.53
COc1ccccc1-c1nnc(NC(=O)C(C)SC2=NCCS2)s1 (stereo not drawn)	38*	1.3	-0.18	-0.0081	11	-3.1
COc1nc(-c2ccccc2)cc(-c2ccc(OC)c(OC)c2)n1	38*	1.4	0.036	1.1	7	-2.4
Cc1[nH]c2ccccc2c1C1C(c2ccccc2)=NN=C(C(C)C)N1O (stereo not drawn)	·	·	-0.74	·	·	-5.4*
Cc1ccc(C2=NNC(C(O)C(O)C(O)CO)S2)cc1 (stereo not drawn)	6	2.4*	1.2	·	-2	-0.011
COC(=O)C1=C(C)NC(C)=C(C(=O)OC)C1c1cn(-c2ccccc2)nc1-c1ccco1	69*	1.3	-0.1	0.68	25	-2.2
CC(=O)Nc1ccc(OCC(O)CN2CCN(c3ccc(C)c(Cl)c3)CC2)cc1 (stereo not drawn)	10	1.9	1	-2.6*	2	-0.07
Cc1cccc(NC(=O)c2cc(S(=O)(=O)c3ccccc3)ccc2Cl)c1	8	1.5	-0.58	·	4	-5.6*
COc1ccc(CC(=O)Nc2cccc(-c3nnc(-c4ccc(C)cc4)o3)c2)cc1OC	-5	·	1.7	-0.17	-8	-0.7
CC(C)(C)c1ccc(-c2n[nH]c(=S)n2C2CCCC2)cc1	59*	1.1	-0.094	·	-6	-3.4
Cc1nc2c(-c3ccc(F)cc3)c(C)nn2c(C)c1CCC(=O)N1CCN(c2ccccc2)CC1	18	1.4	2	·	-3	-0.52
COc1ccc(OC)c(NC(=O)C(CCS(C)(=O)=O)NC(C)=O)c1 (stereo not drawn)	·	1.3	4.3*	-0.41	·	-0.053
CNC(=O)CN1C(=O)c2cccc3cccc1c23	3	1.2	-1.6	·	-2	-0.088
Cc1c(C(=O)NC(C)C)oc2c1-c1[nH]ncc1CC2	6	1	-0.21	-0.33	13	-0.21
O=C(CN1CCCCCC1)N/N=C/c1cccs1	-6	2.5*	0.56	·	10	0.33
O=C(/C=C/c1ccccc1)NNC(=O)c1cccnc1	-7	2*	-1.8	·	1	·
COc1ccc(N(C(=O)c2ccco2)S(=O)(=O)c2cccc([N+](=O)[O-])c2)cc1	18	0.9	-0.37	·	-9	0.6
O=C(CCCn1c(=S)[nH]c2cc3c(cc2c1=O)OCO3)N1CCN(c2ccc(Cl)cc2)CC1	1	1.3	0.49	1.3	15	-7.7*
CCn1c(CSc2nnc(-c3ccoc3C)n2C)nc2cc(S(=O)(=O)N(C)C)ccc21	38*	·	0.052	0.53	-5	0.55
